The list is not random: actives were taken first. Their share in the collection is about 2.4%.
WRN helicase inh-1 = blocks human WRN helicase. Q14191. WRN helicase unwinding, fluorescent forked duplex, kinetic. Potency, µM (top dose mostly 114 µM), without a hit: top-dose activity change, negative = inhibition, most hits filed as inhibitors. hit rate 0.46% among 360,000; note: potency is the fitted concentration of half-maximal effect; % is set by controls: 0 for no effect and ±100 for the full control effect; nearly all actives have a fitted effect of over 55% in size
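WRN at 20 nM final was preincubated with compound for 15 min at room temperature; reaction started with 100 nM forked duplex oligonucleotide carrying fluorophore and quencher plus 2 mM ATP (final). Unwinding followed kinetically by red fluorescence (ex 525/em 598 nm).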
Pol kappa inh = DNA polymerase kappa (human) inhibition; Q9UBT6; purified Pol kappa, fluorescent DNA synthesis assay, 10 min; Potency, µM (doses to about 107 µM), inactives show at the top dose activity, negative = inhibition, hits mostly inhibitors; hit rate 0.53% among 400,000; AID 588579; note: potency is the fitted concentration of half-maximal effect; % is set by controls: 0 for no effect and ±100 for the full control effect
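Activity was followed as the change in fluorescence between reads at 0 and 10 min after starting the reaction with 50 nM substrate. Beforehand, 10 nM polymerase had been preincubated with compound for 15 min at room temperature.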
Pol iota inh = blocks human DNA polymerase iota activity | Potency, µM (top dose mostly 115 µM), inactives show at the top dose activity, negative = inhibition, hits mostly inhibitors | Pol iota fluorescent replication assay, 10 min | hit rate 1% among 390,000; note: potency is the fitted concentration of half-maximal effect
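Pol iota at 10 nM preincubated 15 min with compounds at room temperature; reaction started with fluorescent substrate, 50 nM final. Fluorescence read kinetically at 0 and 10 min; buffer-only wells as negative control.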
Pol eta inh = inhibitors of human DNA polymerase eta. Q9Y253. Potency, µM (series often up to 114 µM), for the others: at the top dose activity change, negative = inhibition, actives largely listed as inhibitors. hit rate 1.2% among 390,000. recombinant Pol eta, fluorescent DNA replication assay. AID 588591; note: potency is the fitted concentration of half-maximal effect; % is set by controls: 0 for no effect and ±100 for the full control effect
Target sequence (Q9Y253 whole entry, looked up): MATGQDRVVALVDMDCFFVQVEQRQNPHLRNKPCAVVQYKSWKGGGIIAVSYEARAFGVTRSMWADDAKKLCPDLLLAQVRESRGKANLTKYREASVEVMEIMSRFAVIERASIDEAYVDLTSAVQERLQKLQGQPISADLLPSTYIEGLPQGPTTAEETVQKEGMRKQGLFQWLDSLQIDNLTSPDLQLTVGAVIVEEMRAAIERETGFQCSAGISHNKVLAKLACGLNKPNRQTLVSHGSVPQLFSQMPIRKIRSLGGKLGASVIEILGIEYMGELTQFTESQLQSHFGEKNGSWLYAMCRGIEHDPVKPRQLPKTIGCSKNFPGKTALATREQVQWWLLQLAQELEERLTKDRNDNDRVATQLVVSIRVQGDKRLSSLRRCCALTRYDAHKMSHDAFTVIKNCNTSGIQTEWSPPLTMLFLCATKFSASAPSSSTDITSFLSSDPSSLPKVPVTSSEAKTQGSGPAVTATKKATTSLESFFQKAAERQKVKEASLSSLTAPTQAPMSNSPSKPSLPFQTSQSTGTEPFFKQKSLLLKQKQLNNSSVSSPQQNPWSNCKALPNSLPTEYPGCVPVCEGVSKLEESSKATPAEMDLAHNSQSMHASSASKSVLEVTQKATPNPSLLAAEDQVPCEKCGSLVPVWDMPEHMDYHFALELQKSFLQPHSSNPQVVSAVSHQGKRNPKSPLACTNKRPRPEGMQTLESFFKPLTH
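Pol eta (10 nM) was preincubated with compounds for 15 min at room temperature, after which fluorescent replication substrate (50 nM final) was added to start the reaction. Fluorescence was read kinetically at 0 and 10 min.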
FEN1 inh = human FEN1 inhibition; P39748; Recombinant FEN1 flap cleavage, fluorescence, 15 min; Potency, µM (series often up to 114 µM), for the others: at the highest dose activity change, negative = inhibition, actives largely listed as inhibitors; hit rate 0.35% among 390,000; AID 588795; note: potency is the fitted concentration of half-maximal effect; % is set by controls: 0 for no effect and ±100 for the full control effect; nearly all actives have a fitted effect of over 65% in size
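Enzyme 10 nM, 15 min RT preincubation with compound; start with substrate 50 nM final; reads at 0 and 15 min; qHTS titration, four-parameter Hill fit.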
Pol beta inh-1 = inhibitors of human DNA polymerase beta. P06746. Pol beta primer extension/strand displacement, fluorescence kinetic. Potency, µM (titrated, usually from 114 µM), inactives show at the highest dose activity change, negative = inhibition, most hits filed as inhibitors. hit rate 1.3% among 340,000; note: potency is the fitted concentration of half-maximal effect; % is set by controls: 0 for no effect and ±100 for the full control effect
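Enzyme-only controls used 10 nM Pol beta; buffer lacking enzyme served as negative control. Compound preincubated 15 min, then 50 nM substrate added; 0 and 10 min reads at room temperature.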
Pol beta inh-2 = Human Pol beta inhibitor hit validation | Pol beta primer extension/strand displacement, fluorescence kinetic | AID 540280 | Potency, µM, actives largely listed as inhibitors | hit rate 87% among 250 | shares compounds with Pol beta inh-1; calls by dose curve; note: potency is the fitted concentration of half-maximal effect
Klenow counter = Klenow polymerase inhibition, pol beta selectivity check | shares compounds with Pol beta inh-1 | Klenow exo- polymerase counter-screen, fluorescent DNA substrate | activity change, negative = inhibition, % at 57.1 µM | 250 tested, under 10 active | AID 540300
HIV RT counter = HIV-1 RT inhibition, pol beta selectivity check; activity % (negative = inhibition, positive = activation), % at 57.1 µM; shares compounds with Pol beta inh-1; 250 tested, under 10 active; HIV-1 RT polymerase activity, counter-screen
PGK validate = blocks T. brucei phosphoglycerate kinase | shares compounds with Pol kappa inh | TbPGK coupled GAPDH assay, Kinase-Glo luminescence | Potency, µM (series often up to 57.5 µM), without a hit: top-dose activity change, negative = inhibition, actives largely listed as inhibitors | hit rate 79% among 500; note: potency is the fitted concentration of half-maximal effect; % is set by controls: 0 for no effect and ±100 for the full control effect; nearly all actives have a fitted effect of over 65% in size
Pol iota confirm = Human Pol iota inhibitor confirmatory assay; shares compounds with Pol kappa inh; Pol iota primer extension, TAMRA/BHQ fluorescence; Potency, µM, actives largely listed as inhibitors; hit rate 77% among 1,500; AID 720496; note: potency is the fitted concentration of half-maximal effect
WRN helicase inh-2 = WRN helicase inhibition, cherry-pick retest | Potency, µM (titrated, usually from 57.1 µM), without a hit: top-dose activity, negative = inhibition, usual class: inhibitors | hit rate 63% among 610 | shares compounds with WRN helicase inh-1 | WRN helicase DNA unwinding, fluorescence kinetic; note: potency is the fitted concentration of half-maximal effect; nearly all actives have a fitted effect of over 65% in size
TO DNA binding = binds DNA, flagged in WRN inhibitor counterscreen; shares compounds with WRN helicase inh-1; thiazole orange DNA binding displacement, fluorescence; Potency, µM (top dose mostly 57.1 µM), without a hit: top-dose activity change, negative = inhibition, hits mostly inhibitors; hit rate 10% among 610;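 note: drop in dye fluorescence marks compound binding to DNA; potency is the fitted concentration of half-maximal effect; % is set by controls: 0 for no effect and ±100 for the full control effect; nearly all actives have a fitted effect of over 60% in size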
BLM counter = BLM helicase inhibition, WRN selectivity check | shares compounds with WRN helicase inh-1 | Recombinant BLM helicase DNA unwinding, red fluorescence | Potency, µM (doses to about 57.1 µM), inactives show top-dose activity change, negative = inhibition, actives largely listed as inhibitors | hit rate 60% among 610; note: potency is the fitted concentration of half-maximal effect; nearly all actives have a fitted effect of over 60% in size
* marks the source's active call; other numbers are inactive results; ? = inconclusive; . = no result given; [ ] = dose if it differs, or a comment. Unless noted, calls come from the whole dose curve; as a rule, active = well fitted curve in the direction sought with a large enough effect; inconclusive = small, poorly fitted or top-dose-only effect, or another doubt; inactive = no such curve, though single readings can be large; an effect the other way counts as inactive or inconclusive.

SMILES	WRN helicase inh-1	Pol kappa inh	Pol iota inh	Pol eta inh	FEN1 inh	Pol beta inh-1	PGK validate	others
O=C(Nc1cccc(-c2nc3ccccc3s2)c1)c1cc(=O)c2ccccc2o1	-17%[11.6 µM]	-12%	34%	?	15%	?	.	Pol iota confirm=?
N/C(=N\OC(=O)c1cccs1)c1ccccc1	-7%	-6%	-6%	-4%	-15%	-1%	16µM*
Cc1noc(C)c1-c1ccc2ncnc(NCc3cccnc3)c2c1	.	9%[60.1 µM]	.	.	.	.	.
Cc1cccc(C(=O)Oc2ccc(/C=N/NC(=O)c3ccncc3)cc2)c1	3%	0%	153%	-3%	-4%	2%	.
O=C(Nc1ccc(Cl)c(Cl)c1)Nc1nnc(-c2ccncc2)s1	?	?	?	?	-9%	?	.	Pol iota confirm=?;WRN helicase inh-2=2.7µM*;TO DNA binding=45%;BLM counter=1.2µM*
Cc1ccc(NN2C(=O)C=C(c3ccccc3)C2=O)cc1	?	-4%	?	-6%	-23%	3%	.	WRN helicase inh-2=-20%;TO DNA binding=-6%;BLM counter=-22%
C=C1C=C(C(F)F)n2ncc(C(=O)Nc3cccc(CC)c3)c2N1	.	4%	12%	.	15%	.	.
Cc1cccc(C(=O)NC(=S)Nc2cccc3nc(C)ccc23)c1	-33%	-8%	32µM*	?	-5%	25µM*	.	Pol iota confirm=?
Cc1c(N2C(=O)c3ccc(Br)cc3C2=O)c(=O)n(-c2ccccc2)n1C	-1%	-4%	21%	-7%	7%	?	.
Cc1ccc(NC(=O)CSc2cc(=O)n(C)c3ccc(Cl)cc23)c(Br)c1	.	-8%	0%	-4%	-1%	61%	.
CN(C)c1ccc(-c2nccc(NCc3cccs3)n2)cc1	.	-7%[60.1 µM]	.	.	.	.	.
COC(=O)c1sccc1NC(=O)Nc1ccc(F)cc1	0%	0%	-7%	-15%	2%	3%	13µM*
COc1ccc(NC(=O)C(Cl)=C(Cl)Cl)cn1	4%	0%	35%	-11%	11%	16%	.
CCC(=O)OC1(C)C(=O)C2=COC(c3ccc(OC)cc3)=CC2=C(Br)C1=O (stereo unspecified)	-24%[57.1 µM]	?	?	45µM*	-14%	?	21µM*
O=C(COc1ccccc1)NCC(c1cccs1)S(=O)(=O)c1ccc(Cl)cc1 (stereo unspecified)	.	-9%[60.1 µM]	-4%	-13%	4%	18µM*	?
O=C(O)c1ccc(N/N=C/c2ccc(-c3cc(Cl)ccc3Cl)o2)cc1	-31%	-13%	?	79µM*	79µM*	?	.	Pol iota confirm=?
O=C(COC(=O)c1ccccc1[N+](=O)[O-])c1ccc2c(c1)OCO2	-26%	-10%	41%	?	-6%	.	9.2µM*
O=C(CCCn1c(=O)c2ccccc2n(Cc2cccc(F)c2)c1=O)NCc1ccccc1Cl	.	-1%	15%	-10%	0%	-16%	.
CC(C)CN(C[C@@H](O)[C@H](Cc1ccccc1)NC(=O)O[C@H]1CO[C@H]2OCC[C@H]21)S(=O)(=O)c1ccc(N)cc1	.	-2%[19.4 µM]	.	.	.	.	.
NCCCC[C@H](NC(=O)CNC(=O)[C@@H]1CCCN1C(=O)[C@H](Cc1ccc(O)cc1)NC(=O)CN)C(=O)N[C@@H](Cc1ccccc1)C(=O)O	.	8%[60.1 µM]	.	.	.	.	.
CN(C)CCNC(=O)c1cccc2ccc(-c3ccc(-c4ccccc4)cc3)nc12	45%	-16%	-29%	-11%	?	.	.
O=C(CCN1C(=O)/C(=C/C=C/c2ccccc2)SC1=S)Nc1cccnc1	?	-4%	?	5µM*	-4%	20%	.	Pol iota confirm=9.5*;WRN helicase inh-2=?;TO DNA binding=10%;BLM counter=?
CCCN(Cc1cccs1)C(=O)Nc1cc(Cl)ccc1C	.	-9%	1%	-6%	9%	2%	.
O=C(Cn1c2ccccc2c(=O)c2ccccc21)N/N=C/c1cc([N+](=O)[O-])ccc1N1CCCCCC1	11µM*	-7%	45%	2.8µM*	-20%	2.5µM*	.	Pol iota confirm=?;WRN helicase inh-2=6.1µM*;TO DNA binding=19%;BLM counter=1.1µM*
Cc1cc(C)c(Cn2c3ccccc3c3cnn(CC(=O)NCC(C)c4ccccc4)c(=O)c32)c(C)c1 (stereo unspecified)	.	-7%	-18%	2%	-10%	23%	.
SMILES	WRN helicase inh-1	Pol kappa inh	Pol iota inh	Pol eta inh	FEN1 inh	Pol beta inh-1	PGK validate	others
C(=C\c1nc2ccccc2s1)/c1ccc2c(c1)OCO2	.	0%	1%	.	-23%	.	.
COc1cccc(C(=O)Nc2ccc3c(c2)C(=O)c2ccccc2C3=O)c1	?	-9%[60.1 µM]	?	?	-23%	10µM*	.	Pol beta inh-2=14*;Klenow counter=?;HIV RT counter=10;Pol iota confirm=?
Cn1c(=O)c2c(-c3ccccc3Cl)n(-c3cc(Cl)ccc3O)cc2n(C)c1=O	.	-5%	-24%	-15%	2%	-10%	.
COc1cccc2c1OC(=O)CC2c1ccc(C)cc1 (stereo unspecified)	.	3%	.	.	.	.	.
Cc1c(Cc2ccccc2)c(=O)oc2c(O)c(O)ccc12	28µM*	?	8.9µM*	?	?	13µM*	.	Pol beta inh-2=5*;Klenow counter=-27;HIV RT counter=40;WRN helicase inh-2=6.8µM*;TO DNA binding=-17%;BLM counter=6.8µM*
O=C(c1ccccc1)c1cc2ccc(O)cc2oc1=O	-1%	-5%	-5%	8%	-14%	22%	15µM*
Cc1ccc(-c2nc(-c3ccccn3)no2)cc1	-1%	-6%	7%	-7%	-8%	10%	15µM*

High-throughput results as filed in PubChem BioAssay.
